This note sets out measurements from PubChem BioAssay (NCATS).

Test [1] is described as follows: MultiTox-Fluor Cytotoxicity Assay - LYMP1-002 - Dead Cells (AID 960). Note: nearly all actives have a fitted effect of over 60% in size. Put shortly: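 Human lymphoblastoid cells (LYMP1-002), 2500/well in complete medium, were exposed to compounds for 16 hr at 37 C. Dead-cell protease activity was read as bis-AAF-R110 fluorescence (Ex/Em 485/520), normalized to DMSO and 15 uM tetraoctylammonium bromide; AC50 from Hill fits.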
Test [2] can be described thus: MultiTox-Fluor Cytotoxicity Assay - LYMP1-003 - Dead Cells (AID 961). Note: nearly all actives have a fitted effect of over 70% in size. A digest of the protocol: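 Human lymphoblastoid LYMP1-003 cells (2500/well) were treated with compounds for 16 hr at 37 C in complete medium. Dead-cell protease release was read by bis-AAF-R110 fluorescence (Ex/Em 485/520). AC50 came from Hill fits, normalized to DMSO and 15 uM tetraoctylammonium bromide.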

Test [3] can be described thus: MultiTox-Fluor Cytotoxicity Assay - LYMP1-003 - Live Cells (AID 962).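 Note: cytotoxic hits lower the live-cell protease signal.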 Put shortly:
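LYMP1-003 human lymphoblastoid cells (2500/well) in complete medium were preincubated 5 hr at 37 C, then exposed to compounds for 16 hr at 37 C. Live-cell protease cleavage of GF-AFC read by fluorescence (Ex/Em 405/510); AC50 from Hill fits.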

Test [4] in a line: Cell Viability - LYMP1-003 - Assay at 24 hr (AID 963). A digest of the protocol:
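Human lymphoblastoid LYMP1-003 cells (2500/well) were rested 5 hr at 37 C, then exposed to compounds in complete medium for 24 hr at 37 C. Cellular ATP was quantified by CellTiter-Glo luminescence, and AC50 values came from Hill fits of concentration-response data.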

The nature of test [5]: Cell Viability - LYMP1-003 - Assay at 40 hr (AID 964). Note: series mostly up to about 92 µM; nearly all actives have a fitted effect of over 60% in size. Put shortly:
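Human lymphoblastoid LYMP1-003 cells, 2500/well in complete medium, rested 5 hr at 37 C, then exposed to compounds for 40 hr at 37 C. Viability read as intracellular ATP by CellTiter-Glo luminescence; AC50 from Hill fits of concentration-response data.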

Test [6] is described as follows: Cell Viability - LYMP2-003 (AID 965).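 Note: cells exposed to compounds for 24 h before reading; nearly all actives have a fitted effect of over 50% in size.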 Put shortly: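 Seed 2500 lymphoblastoid cells/well; incubate 5 hr, 37 C; add compounds; incubate 24 hr, 37 C; add CellTiter-Glo, 30 min RT; read luminescence. AC50 from Hill fit.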
A short description of test [7]: Cell Viability - LYMP2-004 (AID 966). Note: nearly all actives have a fitted effect of over 65% in size. Put shortly:
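Human lymphoblastoid cells (2500/well) in complete medium were treated with compounds for 24 hr at 37 C, then intracellular ATP was measured by CellTiter-Glo luminescence. AC50 values came from Hill-equation fits of concentration-response data.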

Test [8] can be described thus: Cell Viability - LYMP2-005 (AID 967). Note: series mostly up to about 92 µM. Put shortly:
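Acute cytotoxicity is scored as a concentration-dependent drop in intracellular ATP in human lymphoblastoid LYMP2-005 cells after 24 h compound treatment. ATP is quantified by luciferase luminescence, and AC50 is derived by Hill-equation modelling.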

Test [9] can be described thus: Cell Viability - LYMP2-023 (AID 975).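 Note: cellular ATP measured by luciferase luminescence as viability proxy; series mostly up to about 92 µM; nearly all actives have a fitted effect of over 55% in size.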 Put shortly: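 Human lymphoblastoid cells (2500/well) were preincubated 5 hr at 37 C, then exposed to compounds for 24 hr at 37 C in complete medium. Cellular ATP was read by CellTiter-Glo luminescence, and AC50 came from Hill-equation fits.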
Test [10] is described as follows: Cell Viability - LYMP2-025 (AID 976). Note: series mostly up to about 92 µM. A digest of the protocol:
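Human lymphoblastoid LYMP2-025 cells (2500/well) were pre-incubated 5 hr at 37 C, then treated with compounds for 24 hr at 37 C in complete medium. Viability was read as intracellular ATP by CellTiter-Glo luminescence; AC50 from Hill fits.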

Test [11] in a line: Cell Viability - LYMP2-002 (AID 977). Note: series mostly up to about 92 µM. A digest of the protocol: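 Luminescent ATP readout (CellTiter-Glo, 30 min room temperature) after 24 h compound exposure at 37 C of a human lymphoblastoid line, 2500 cells/well. AC50 values derived by standard Hill fitting of qHTS concentration-response data.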
A short description of test [12]: Cell Viability - LYMP2-006 (AID 978). Note: series mostly up to about 92 µM; nearly all actives have a fitted effect of over 60% in size. Put shortly: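 Cells are seeded at 2500 per well and rested 5 hr at 37 C. Compounds are added across a concentration series for 24 hr at 37 C, after which ATP is quantified by luciferase luminescence.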
Test [13] can be described thus: Cell Viability - LYMP2-007 (AID 979).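 Note: cells exposed to compound for 24 h before reading; nearly all actives have a fitted effect of over 60% in size.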 Note: potency is the fitted concentration of half-maximal effect. A digest of the protocol:
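Human lymphoblastoid cells (2500/well) were plated in complete medium, incubated 5 hr at 37 C, then exposed to compounds for 24 hr at 37 C. Intracellular ATP was read by CellTiter-Glo luminescence after 30 min at room temperature; AC50 from Hill fits.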

Test [14] is described as follows: Cell Viability - LYMP2-012 (AID 982).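 Note: cellular ATP by luciferase luminescence where a drop means cytotoxicity; cells exposed to compound for one day before reading; nearly all actives have a fitted effect of over 55% in size.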
Test [15] in a line: Cell Viability - LYMP2-014 (AID 983). Note: series mostly up to about 92 µM; nearly all actives have a fitted effect of over 50% in size. A digest of the protocol:
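Human lymphoblastoid cells (2500/well) were pre-incubated 5 hr at 37 C, then exposed to compounds in complete medium for 24 hr at 37 C. Intracellular ATP was read by CellTiter-Glo luminescence after 30 min at room temperature; AC50 from Hill fits.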

The nature of test [16]: Cell Viability - LYMP2-016 (AID 984). Note: nearly all actives have a fitted effect of over 55% in size. Put shortly: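 Cells were seeded at 2500 per well and rested 5 hr before a 24 hr compound exposure at 37 C. Viability was then gauged as cellular ATP by luciferase luminescence, with AC50 values fitted to the Hill equation.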
Test [17] can be described thus: Cell Viability - LYMP2-018 (AID 985). Note: nearly all actives have a fitted effect of over 50% in size. Put shortly:
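Human lymphoblastoid cells (2500/well) were pre-incubated 5 hr at 37 C, then exposed to compounds for 24 hr at 37 C in complete medium. Viability was read as intracellular ATP by CellTiter-Glo luminescence; AC50 values came from Hill-equation fits.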

Test [18] is described as follows: Cell Viability - LYMP2-020 (AID 986). Note: series mostly up to about 92 µM; nearly all actives have a fitted effect of over 55% in size. A digest of the protocol:
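Human lymphoblastoid cells, 2500/well, were pre-incubated 5 hr at 37 C, then exposed to compounds for 24 hr at 37 C in complete medium. Intracellular ATP was read by CellTiter-Glo luminescence, and AC50 was derived by Hill fitting of concentration-response data.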

Test [19] in a line: Cell Viability - LYMP2-022 (AID 987). Note: nearly all actives have a fitted effect of over 55% in size. A digest of the protocol:
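Human lymphoblastoid cells, 2500/well, preincubated 5 hr at 37 C, then exposed to compounds over a concentration range for 24 hr at 37 C in complete medium. Viability read as intracellular ATP by CellTiter-Glo luminescence after 30 min at room temperature; AC50 from Hill fits.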

Test [20] is described as follows: Cell Viability - LYMP2-024 (AID 988). Note: nearly all actives have a fitted effect of over 60% in size. Put shortly:
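Human lymphoblastoid cells (2500/well) in complete medium were preincubated 5 hr at 37 C, then exposed to compounds for 24 hr at 37 C. Intracellular ATP was read by CellTiter-Glo luminescence; AC50 from Hill-equation fits of concentration-response data.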

SMILES strings stand for the structures. Inconclusive results are not listed. The source made the active and inactive calls. Calls come from the whole dose curve; as a rule, active = well fitted curve in the direction sought with a large enough effect; inconclusive = small, poorly fitted or top-dose-only effect, or another doubt; inactive = no such curve, though single readings can be large; an effect the other way counts as inactive or inconclusive.

Consider `C=CCc1ccc2c(c1)OCO2`, for which the Potency entry in test [1], in [2], in test [3], in test [4], in test [5] and in test [6] was “inactive” throughout. Further, the Potency result in test [7], in [8], in test [9], in test [10], in test [11] and in test [12] was “inactive” throughout. Further, the Potency entry in test [13], in test [14], in test [15], in test [16], in [17] and in test [18] was “inactive” in each case. For the same compound, the Potency result in test [19] and in test [20] was “inactive” in each case.
With `c1ccc(N=Nc2ccccc2)cc1`, the Potency entry in test [1], in [2], in test [3], in test [4], in test [5] and in [6] was “inactive” each time. In addition, the Potency entry in test [7], in test [8], in [9], in test [10], in test [11] and in test [12] was “inactive” throughout. Besides, the Potency result in [14], in test [15], in test [16], in [17], in test [18] and in test [19] was “inactive” throughout. Further, in test [20], the Potency entry is “inactive”. Also, in test [13], the Potency is 31.6 µM (active).
